Assay results published in PubChem BioAssay AID1626 (SRMLSC, 2009).
In all, about 220,000 compounds went through this assay and about 2,000 (0.91%) were called active. Roughly 2% stayed inconclusive and do not appear here. Rule as the data show it: inconclusive = inhibition above about 80% without an active follow-up result; inactive = below that; test concentration not stated here. A selection follows. Measured potencies and affinities stand elsewhere.

Test: M. tuberculosis H37Rv growth inhibitors, H37Rv strain (AID 1626);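 also: bacteria incubated seven days before Alamar blue readout; 0% = bacteria only wells and 100% = bacteria with antibiotic wells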
Settings: hits give high values, concentration not given here

Compound | inhibition
CCOc1ccc(NC(=O)CSc2nccn2C)cc1 | -4.59% (inactive)
Cc1ccc(NC(=O)CSC2=NCCN2)cc1 | -0.03% (inactive)
CCCCOc1ccc(NC(=O)CN2CCN(C(=O)OCC)CC2)cc1 | -7.38% (inactive)
COc1cc2c(cc1OC)C(c1ccco1)CC(=O)N2 (stereo unspecified) | -0.34% (inactive)
CC(=O)Nc1ccc(/C=C/c2ccc3c([N+](=O)[O-])cccc3n2)cc1 | -0.6% (inactive)
COc1cc(/C=C/c2ccc3cccc([N+](=O)[O-])c3n2)ccc1OCC(=O)O | 6.21% (inactive)
Cc1ccc(C(c2sc3nc(C)nn3c2O)N2CCOCC2)cc1 (stereo unspecified) | -3.42% (inactive)
CCOC(=O)c1ccc(NC(=O)c2nc[nH]c2C(=O)NC)cc1 | -7.95% (inactive)
CNC(=O)c1[nH]cnc1C(=O)Nc1ccc(OC)cc1 | 5.16% (inactive)
Cc1ccc(NC(=O)c2nc[nH]c2C(=O)Nc2ccc(C)cc2)cc1 | -0.81% (inactive)
COc1ccc(NC(=O)c2nc[nH]c2C(=O)N[C@@H](C)C(=O)OC(C)(C)C)cc1 | 5.92% (inactive)
CNC(=O)c1[nH]cnc1C(=O)Nc1ccc(C)cc1 | 16.9% (inactive)
CCOC(=O)c1ccc(NC(=O)c2nc[nH]c2C(=O)N[C@@H](CC(C)C)C(=O)OCc2ccccc2)cc1 | -7.55% (inactive)
Cc1ccc(CSc2ncnc3ccccc23)cc1 | 5.46% (inactive)
CCCOc1ccc(C(=O)NCC2OCCc3ccccc32)cc1OC (stereo unspecified) | -1.65% (inactive)
CCOC(=O)C1CCCN(C2CC(=O)N(c3cccc(C)c3)C2=O)C1 (stereo unspecified) | -3.61% (inactive)
CN(C)c1c(F)cc(C(=O)NCc2ccccc2)cc1F | -11.1% (inactive)
CN(CC(=O)Nc1ccc(Cl)cc1)CC(=O)Nc1cc(Cl)ccc1C#N | -1.32% (inactive)
ClCc1csc(N/N=C/c2cccs2)n1 | -4.27% (inactive)
CNc1nc(OC)nc(N2CCOCC2)n1 | -9.75% (inactive)
CSc1cccc(CN2CCN(Cc3ccccc3)C(CCO)C2)c1 (stereo unspecified) | 3.04% (inactive)

Compound | inhibition
O=C1c2ccccc2S(=O)(=O)c2cc(C(=O)N3CCN(c4ccc(Cl)cn4)CC3)ccc21 | 5.58% (inactive)
CSc1ncc(-c2ccccc2)cn1 | 2.05% (inactive)
CSc1nnc(-c2ccccc2)c(-c2ccccc2)n1 | 13.9% (inactive)
COc1ccccc1-c1ccc(SCc2ccc(F)cc2)nn1 | -3.99% (inactive)
O=C(O)/C=C/C(=O)Nc1ccc(C(=O)c2ccccc2)cc1 | -9.86% (inactive)
CCOc1ccc(-c2cn3ccccc3n2)cc1 | 1.22% (inactive)
CCOC(=O)c1cccc(S(=O)(=O)N(CCO)Cc2cc3cc(OC)ccc3[nH]c2=O)c1 | -6.73% (inactive)
COc1ccc(NCc2nc3ccccc3n2CCOc2ccccc2)cc1 | 77.4% (inactive)
Cc1ccc(NCc2nc3ccccc3n2CCOc2ccccc2)cc1 | 4.17% (inactive)
CC(OC(=O)C1CC1)C(=O)Nc1cc(C(F)(F)F)ccc1Cl (stereo unspecified) | -2.2% (inactive)
CC(C)C(OC(=O)c1ccccc1)c1nccc2ccccc12 (stereo unspecified) | 1.56% (inactive)
O=C(OC(c1ccccc1)c1nccc2ccccc12)c1cccc([N+](=O)[O-])c1 (stereo unspecified) | 2.31% (inactive)
O=C(CC1SC(=Nc2ccccc2)N(CCc2c[nH]c3ccccc23)C1=O)Nc1ccccc1F (stereo unspecified) | 11.6% (inactive)
COc1cc(/C=C(\C#N)C(=O)NCC2CCCO2)cc(OC)c1OC (stereo unspecified) | 2.41% (inactive)
CCCCCCN1C=CC=C/C1=C/C=C(C#N)C#N | -1.95% (inactive)
COc1ccc(C(=O)CN2CCOCC2)cc1F | -8.03% (inactive)
CCCCOc1ccc(C(=O)C(CN2CCOCC2)c2ccccc2)cc1 (stereo unspecified) | 66.5% (inactive)
COc1ccc(C(O)C(CN2CCOCC2)c2ccccc2)cc1F (stereo unspecified) | -9.62% (inactive)
CCCOc1ccc(C(=O)C(CN2CCOCC2)c2ccccc2)cc1 (stereo unspecified) | 78.9% (inactive)
CC(NC1CCCCC1)C(O)C12CC3CC(CC(C3)C1)C2 (stereo unspecified) | -0.62% (inactive)
CCn1nc(C(=O)OCC(=O)c2cc(C)n(Cc3cccs3)c2C)c2ccccc2c1=O | -3.97% (inactive)

Compound | inhibition
CN1CCN(NC(=O)c2cccc(C(F)(F)F)c2)CC1 | -1.25% (inactive)
CCNc1nc(NC(C)(C)C)nc(N(C#N)CC)n1 | 2.33% (inactive)
COc1ccc(Nc2nc3c(C)cccn3c(=O)c2C=NCc2ccccc2)cc1 | 10.2% (inactive)
Cc1cccn2c(=O)c(C=Nc3ccccc3)c(NCCO)nc12 | 2.59% (inactive)
COc1cc(C(=O)OCC(=O)NC2CCS(=O)(=O)C2)c([N+](=O)[O-])cc1OC (stereo unspecified) | -0.03% (inactive)
COC(CC(=O)NNC(=S)Nc1ccc(Cl)cc1)OC | 4.27% (inactive)
CCOC(=O)C1=C(N)N(c2ccc(N3CCCCC3)cc2)C(=O)C1 | -16.5% (inactive)
O=C(CN(C(=O)c1ccccc1Cl)C1CCCCC1)Nc1ccc(Cl)c([N+](=O)[O-])c1 | -3.85% (inactive)
Cc1ccc([N+](=O)[O-])cc1NC(=O)CN(C(=O)c1ccc(Cl)cc1)C1CCCCC1 | 3.68% (inactive)
Cc1ccccc1NC(=O)C(=O)NCCCN1CCOCC1 | -3.37% (inactive)
COc1cccc(OCCNC(=O)c2cccc(OC)c2)c1 | 4.61% (inactive)
COc1cc(/C=C/C(=O)c2ccc(O)cc2)ccc1OCC#N | 17.5% (inactive)
COc1cc(/C=C/C(=O)c2ccc(C)c([N+](=O)[O-])c2)cc(OC)c1O | 9.83% (inactive)
COc1cc(/C=C/C(=O)c2ccc(C)cc2)ccc1OCC#N | 8.8% (inactive)
COc1cccc(/C=C/C(=O)c2ccc(C)c([N+](=O)[O-])c2)c1 | 17.5% (inactive)
COc1cc(C(=O)O/N=C(\N)c2cccc([N+](=O)[O-])c2)cc(OC)c1OC | -4% (inactive)
O=C(NCCOc1ccccc1)c1cc(C(=O)NCCOc2ccccc2)cc([N+](=O)[O-])c1 | 15.8% (inactive)
COc1cccc(C(=O)/C=C/c2ccc(SC)cc2)c1 | 5.8% (inactive)
CC(=O)c1c(C)[nH]c(C(=O)CSc2nnc(CN3CCCCCC3=O)n2-c2ccccn2)c1C | -2.46% (inactive)
